Only some compounds are listed: those with a hit (about 6.6% of all), similar ones and a draw of the others.
HT1080-NT tox: qHTS for induction of synthetic lethality in tumor cells producing 2HG: qHTS for the HT-1080-NT fibrosarcoma cell line | HT-1080-NT fibrosarcoma viability, CellTiter-Glo ATP luminescence, 48 h | Potency, µM (top dose mostly 46.1 µM), actives largely listed as cytotoxic | actives 1.6% (n = 360,000) | AID 686970, 2013;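 also: NT is the 2HG producing partner of a matched IDH1 knockdown line; nearly all actives have a fitted effect of over 55% in size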
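Toxicity toward the 2HG-producing NT line was scored as %Activity, normalised to DMSO and no-cell wells, from CellTiter-Glo luminescence after 48 hours' treatment.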
TGFb SMAD3 inh: qHTS for Inhibitors of TGF-b; actives 1.2% (n = 410,000); HepG2 CAGA-GFP TGF-b/SMAD3 reporter, GFP fluorescence, 18 h; TGF-beta stimulated, 500 pg/mL final; Potency, µM (titrated, usually from 46.1 µM), usual class: inhibitors; AID 588855, 2011; also: nearly all actives have a fitted effect of over 65% in size
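Read-out: total well GFP (ex488/em500-530) summed from mean per-cell fluorescence. Cells: HEPG2 CAGA-GFP, 1% FBS DMEM, 18 h at 37 degrees C with 500 pg/mL final TGF-beta. Unstimulated wells served as the full-inhibition control; stimulated DMSO wells = 0%.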
HepG2 tox: qHTS for Inhibitors of TGF-b: Cytotox Counterscreen; HepG2 CAGA-GFP viability, ATP luminescence, 18 h; Potency, µM (titrated, usually from 46.1 µM), usual class: cytotoxic; actives 0.76% (n = 410,000)
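CellTiter-Glo luminescence gave cytotoxicity after 18 hours at 37 degrees C. The cells were HepG2 CAGA-GFP in 1% FBS DMEM, stimulated with 500 pg/mL TGF-beta after compound addition. %Activity was normalised to no-cell wells (complete cell-killing) and DMSO (no toxicity), and curves were fitted and classified.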
HT1080 IDH1KD tx: qHTS for induction of synthetic lethality in tumor cells producing 2HG: qHTS for the HT-1080-IDH1KD cell line; HT-1080 IDH1 knockdown viability, ATP luminescence, 48 h; Potency, µM (highest dose often 46.1 µM), actives largely listed as cytotoxic; actives 2% (n = 360,000)
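IDH1KD HT-1080 cells, 750/well, RPMI + 5% FBS; compound pinned after 2 h settling; 48 h, 37 °C; CellTiter-Glo luminescence; % activity normalised to DMSO and no-cell wells; curves fitted, classed by r2 and efficacy.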
KB-3-1 tox: qHTS assay for MDR1-selective chemotherapeutics: Primary screen using the parental adenocarcinoma cell KB-3-1. actives 1.4% (n = 400,000). Potency, µM (titrated, usually from 46.1 µM), usual class: cytotoxic. KB-3-1 viability, CellTiter-Glo ATP luminescence, 72 h; also: nearly all actives have a fitted effect of over 60% in size
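Cytotoxicity in the drug-sensitive parental line KB-3-1 was scored as loss of CellTiter-Glo luminescence following 72 h incubation with compound. Values come from curve fitting of normalized concentration-response data.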
KB-V1 MDR tox: qHTS assay for MDR1-selective chemotherapeutics: Primary screen using the drug-selected MDR subline cells KB-V1 | KB-V1 MDR cells viability, CellTiter-Glo, 72 h | Potency, µM (series often up to 46.1 µM), actives largely listed as cytotoxic | actives 3.4% (n = 400,000) | AID 1347076, 2019; also: nearly all actives have a fitted effect of over 60% in size
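Luminescent ATP read-out (CellTiter-Glo, 10 min) measures survival of drug-selected KB-V1 MDR cells after 72 h, 37 degrees C compound exposure. Medium: phenol-red-free DMEM, 10% FBS. Values from fitted concentration-response curves.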
Numbers stand for hits; 0 = inactive; ? = inconclusive; - = no result shown; ! = not active in a repeat. Calls follow the shape of the dose curve; as a rule, active = well fitted curve in the direction sought with a large enough effect; inconclusive = small, poorly fitted or top-dose-only effect, or another doubt; inactive = no such curve, though single readings can be large; an effect the other way counts as inactive or inconclusive.

SMILES | HT1080-NT tox | TGFb SMAD3 inh | HepG2 tox | HT1080 IDH1KD tx | KB-3-1 tox | KB-V1 MDR tox
O=C(OCc1cc(=O)n2nc(-c3cccs3)sc2n1)c1ccc(F)cc1 | - | 0 | 0 | - | 0 | 0
O=C(c1ccccc1)c1ccccc1C(=O)c1ccccc1 | 0 | 0 | 0 | 0 | 0 | 0
CC1(C(=O)NS(=O)(=O)C2CC2)CCCN(C(=O)/C=C/c2ccccc2)C1 (centres undefined) | 0 | 0 | 0 | 0 | 0 | 0
O=C(COc1ccccc1C(=O)Nc1ccccc1)Nc1ccc2ccccc2c1 | 0 | - | - | 0 | - | -
CCN1CCN(C2=C(NS(=O)(=O)c3ccc(NC(C)=O)cc3)C(=O)c3ccccc3C2=O)CC1 | 0 | ? | 0 | 0 | ? | 0
COCC1CCCN(Cc2cn(Cc3ccccc3)nc2-c2cc3ccccc3o2)C1 (centres undefined) | ? | 12.6µM | 0 | 16.4µM | ? | 0
CCCCNC(=O)O[C@@H]1C[C@@H]2CCN3C(=O)CCC[C@H]([C@H]1CC)[C@H]23 | 0 | 0 | 0 | 0 | 0 | 21µM!
Cc1ccc(S(=O)(=O)N2[C@H](c3cccc(Cl)c3)CC(=O)[C@@H]3CN(S(=O)(=O)c4ccccc4C)[C@H](c4ccc(Cl)cc4)C[C@@H]32)cc1 | 0 | 0 | 0 | 0 | 3.7µM | 0
CCCCCn1c(CN(C)Cc2ccccc2)nc2c1c(=O)n(C)c(=O)n2C | 0 | 0 | 0 | 0 | 18µM | 2.3µM
Cc1ccc2c(c1)CCCN2C(=O)CCc1nc2ccccc2c(=O)[nH]1 | 8.2µM | 0 | 0 | ? | ? | ?
CCOC(=O)C1CCCN(C(=O)Cn2ncc3c(C)n(Cc4ccccc4Cl)c(C)c3c2=O)C1 (centres undefined) | - | ? | 0 | - | 0 | 0
CN1CCN(c2ccc(NC(=O)c3ccc(Oc4ccccc4)cc3)cc2)CC1 | 15µM | ? | 0 | ? | ? | 0
O=C(c1ccc(N2CCN(C(=O)c3ccccc3Br)CC2)cc1)c1cccc(F)c1 | 0 | 0 | 0 | ? | ? | 5.8µM
CCOC(=O)c1nnn(CC(=O)NC(=O)Nc2cccc(CC)c2)c1C(=O)OCC | 0 | ? | 11µM! | 0 | 0 | ?
CCn1c(-c2ccc(C)cc2)nn(CC(=O)NCCc2ccccc2)c1=S | 0 | 0 | 0 | 0 | ? | ?
Nc1cc(S(=O)(=O)Nc2ccc(Br)cc2)ccc1Cl | 0 | ? | 11µM | ? | 0 | 0
CCCSc1nc2c([nH]1)c(=O)n(C)c(=S)n2C | 0 | 0 | 0 | 0 | 0 | 0
O=C(Nc1cccc(S(=O)(=O)N2CCCC2)c1)c1ccc(Cl)nc1 | ? | 0 | 0 | 6.51µM | ? | ?
Cc1cnc(C(=O)NNC(=O)c2ccc(Br)cc2)cn1 | ? | 0 | 0 | 21µM | ? | 0
COc1cc(/C=N/NC(=S)NCc2ccccc2)ccc1OCC#N | 0 | 0 | 0 | 0 | 0 | ?
Cc1ccc(C)c(-c2nnc(NC(=O)c3ccc4c(c3)OCCO4)o2)c1 | - | ? | 0 | - | - | -
CCOC(=O)c1cc(-c2ccccc2)n(CCC(=O)NCc2ccccc2Cl)c1C | - | 0 | 0 | - | - | -
Cc1cccc(N/C(N)=N/c2nc(C)c(Cc3ccccc3)c(=O)[nH]2)c1 | 0 | 0 | 0 | 0 | 21µM | 0
Cc1ccc(NC(=O)c2ccc(OC(=S)N3CCOCC3)cc2)cc1 | 0 | 0 | 0 | ? | 0 | 6.5µM
COc1ccc(Cl)cc1NC(=O)CCS(=O)(=O)c1nc(-c2cccs2)cc(C(F)(F)F)n1 | - | ? | 0 | - | - | -
Cc1ccc(-c2noc(CCCC(=O)Nc3cccnc3)n2)cc1 | 0 | 0 | 0 | 23µM | 0 | ?
